Where a chain is given by its changes, count along the chain named. The full ranking holds about 16,000 sequences; the median of “ka relative to ugcaugu” is about 0.096, and the highest 2% start at about 0.35. The entries come from a sample that favours the highest values as a whole.

The chains are these.
T1: RBFOX1 RRM RbFoxmut (Fox-RRM*) (Homo sapiens, UniProt Q9NWB1 109-208, R118D;E147R;N151S;E152T)
T1 sequence: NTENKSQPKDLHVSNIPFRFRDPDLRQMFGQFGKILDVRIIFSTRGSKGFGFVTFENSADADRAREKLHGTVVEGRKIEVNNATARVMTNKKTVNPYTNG

B1: AUUACUA (DNA:RNA)
RNA: GGGAGACCGGAAUUCAGAUUGUCCAUUACUAUUAAAUCCCGUCGUAGCCACCA
DNA 1: CAATCTGAATTCCGGTCTCCC
DNA 2: TGGTGGCTACGACGGGATT
B2: GGCACCG (DNA:RNA)
RNA: B1 RNA with A25G, U26G, U27C, U30C, A31G
DNA 1: CAATCTGAATTCCGGTCTCCC
DNA 2: TGGTGGCTACGACGGGATT
B3: GGCAUCG (DNA:RNA)
RNA: B1 RNA with A25G, U26G, U27C, C29U, U30C, A31G
DNA 1: CAATCTGAATTCCGGTCTCCC
DNA 2: TGGTGGCTACGACGGGATT
B4: GGCAUUC (DNA:RNA)
RNA: B1 RNA with A25G, U26G, U27C, C29U, A31C
DNA 1: CAATCTGAATTCCGGTCTCCC
DNA 2: TGGTGGCTACGACGGGATT
B5: GUCGGCA (DNA:RNA)
RNA: B1 RNA with A25G, U27C, A28G, C29G, U30C
DNA 1: CAATCTGAATTCCGGTCTCCC
DNA 2: TGGTGGCTACGACGGGATT
B6: GGCAUUG (DNA:RNA)
RNA: B1 RNA with A25G, U26G, U27C, C29U, A31G
DNA 1: CAATCTGAATTCCGGTCTCCC
DNA 2: TGGTGGCTACGACGGGATT
B7: GGCAUCC (DNA:RNA)
RNA: B1 RNA with A25G, U26G, U27C, C29U, U30C, A31C
DNA 1: CAATCTGAATTCCGGTCTCCC
DNA 2: TGGTGGCTACGACGGGATT
B8: CGAUGAA (DNA:RNA)
RNA: B1 RNA with A25C, U26G, U27A, A28U, C29G, U30A
DNA 1: CAATCTGAATTCCGGTCTCCC
DNA 2: TGGTGGCTACGACGGGATT
B9: AAAAUAC (DNA:RNA)
RNA: B1 RNA with U26A, U27A, C29U, U30A, A31C
DNA 1: CAATCTGAATTCCGGTCTCCC
DNA 2: TGGTGGCTACGACGGGATT
B10: CCACGAC (DNA:RNA)
RNA: GGGAGACCGGAAUUCAGAUUGUCCCCACGACUUAAAUCCCGUCGUAGCCACCA
DNA 1: CAATCTGAATTCCGGTCTCCC
DNA 2: TGGTGGCTACGACGGGATT
B11: AUUAACG (DNA:RNA)
RNA: B1 RNA with C29A, U30C, A31G
DNA 1: CAATCTGAATTCCGGTCTCCC
DNA 2: TGGTGGCTACGACGGGATT
B12: AUGAUUC (DNA:RNA)
RNA: B1 RNA with U27G, C29U, A31C
DNA 1: CAATCTGAATTCCGGTCTCCC
DNA 2: TGGTGGCTACGACGGGATT
B13: ACCAUGA (DNA:RNA)
RNA: B1 RNA with U26C, U27C, C29U, U30G
DNA 1: CAATCTGAATTCCGGTCTCCC
DNA 2: TGGTGGCTACGACGGGATT
B14: AUGAAUG (DNA:RNA)
RNA: B1 RNA with U27G, C29A, A31G
DNA 1: CAATCTGAATTCCGGTCTCCC
DNA 2: TGGTGGCTACGACGGGATT
B15: AUGAAUC (DNA:RNA)
RNA: B1 RNA with U27G, C29A, A31C
DNA 1: CAATCTGAATTCCGGTCTCCC
DNA 2: TGGTGGCTACGACGGGATT
B16: AUGAUUG (DNA:RNA)
RNA: B1 RNA with U27G, C29U, A31G
DNA 1: CAATCTGAATTCCGGTCTCCC
DNA 2: TGGTGGCTACGACGGGATT
B17: AUCCAUG (DNA:RNA)
RNA: B1 RNA with U27C, A28C, C29A, A31G
DNA 1: CAATCTGAATTCCGGTCTCCC
DNA 2: TGGTGGCTACGACGGGATT
B18: UCUGGGU (DNA:RNA)
RNA: B10 RNA with C25U, A27U, C28G, A30G, C31U
DNA 1: CAATCTGAATTCCGGTCTCCC
DNA 2: TGGTGGCTACGACGGGATT
B19: GUGGUUC (DNA:RNA)
RNA: B1 RNA with A25G, U27G, A28G, C29U, A31C
DNA 1: CAATCTGAATTCCGGTCTCCC
DNA 2: TGGTGGCTACGACGGGATT
B20: AGCGCCG (DNA:RNA)
RNA: B1 RNA with U26G, U27C, A28G, U30C, A31G
DNA 1: CAATCTGAATTCCGGTCTCCC
DNA 2: TGGTGGCTACGACGGGATT
B21: ACACACC (DNA:RNA)
RNA: B10 RNA with C25A, G29A, A30C
DNA 1: CAATCTGAATTCCGGTCTCCC
DNA 2: TGGTGGCTACGACGGGATT
B22: UGUGUAA (DNA:RNA)
RNA: B1 RNA with A25U, U26G, A28G, C29U, U30A
DNA 1: CAATCTGAATTCCGGTCTCCC
DNA 2: TGGTGGCTACGACGGGATT
B23: CAACCGG (DNA:RNA)
RNA: B10 RNA with C26A, G29C, A30G, C31G
DNA 1: CAATCTGAATTCCGGTCTCCC
DNA 2: TGGTGGCTACGACGGGATT
B24: CUACAAU (DNA:RNA)
RNA: B10 RNA with C26U, G29A, C31U
DNA 1: CAATCTGAATTCCGGTCTCCC
DNA 2: TGGTGGCTACGACGGGATT
B25: CGGCAAU (DNA:RNA)
RNA: B10 RNA with C26G, A27G, G29A, C31U
DNA 1: CAATCTGAATTCCGGTCTCCC
DNA 2: TGGTGGCTACGACGGGATT
B26: UUGGUUU (DNA:RNA)
RNA: B1 RNA with A25U, U27G, A28G, C29U, A31U
DNA 1: CAATCTGAATTCCGGTCTCCC
DNA 2: TGGTGGCTACGACGGGATT
B27: CGUUGUA (DNA:RNA)
RNA: B1 RNA with A25C, U26G, A28U, C29G
DNA 1: CAATCTGAATTCCGGTCTCCC
DNA 2: TGGTGGCTACGACGGGATT
B28: GUUUGUA (DNA:RNA)
RNA: B1 RNA with A25G, A28U, C29G
DNA 1: CAATCTGAATTCCGGTCTCCC
DNA 2: TGGTGGCTACGACGGGATT
B29: GGAUGUA (DNA:RNA)
RNA: B1 RNA with A25G, U26G, U27A, A28U, C29G
DNA 1: CAATCTGAATTCCGGTCTCCC
DNA 2: TGGTGGCTACGACGGGATT
B30: GAAUGUA (DNA:RNA)
RNA: B1 RNA with A25G, U26A, U27A, A28U, C29G
DNA 1: CAATCTGAATTCCGGTCTCCC
DNA 2: TGGTGGCTACGACGGGATT
B31: ACAUGUA (DNA:RNA)
RNA: B1 RNA with U26C, U27A, A28U, C29G
DNA 1: CAATCTGAATTCCGGTCTCCC
DNA 2: TGGTGGCTACGACGGGATT
B32: CGAUGUA (DNA:RNA)
RNA: B10 RNA with C26G, C28U, A30U, C31A
DNA 1: CAATCTGAATTCCGGTCTCCC
DNA 2: TGGTGGCTACGACGGGATT
B33: GUCCGUA (DNA:RNA)
RNA: B1 RNA with A25G, U27C, A28C, C29G
DNA 1: CAATCTGAATTCCGGTCTCCC
DNA 2: TGGTGGCTACGACGGGATT
B34: CUAUGUA (DNA:RNA)
RNA: B1 RNA with A25C, U27A, A28U, C29G
DNA 1: CAATCTGAATTCCGGTCTCCC
DNA 2: TGGTGGCTACGACGGGATT
B35: GUAUGUA (DNA:RNA)
RNA: B1 RNA with A25G, U27A, A28U, C29G
DNA 1: CAATCTGAATTCCGGTCTCCC
DNA 2: TGGTGGCTACGACGGGATT
B36: GAUUGUA (DNA:RNA)
RNA: B1 RNA with A25G, U26A, A28U, C29G
DNA 1: CAATCTGAATTCCGGTCTCCC
DNA 2: TGGTGGCTACGACGGGATT
B37: GCAUGUA (DNA:RNA)
RNA: B10 RNA with C25G, C28U, A30U, C31A
DNA 1: CAATCTGAATTCCGGTCTCCC
DNA 2: TGGTGGCTACGACGGGATT
B38: GCAUAUA (DNA:RNA)
RNA: B1 RNA with A25G, U26C, U27A, A28U, C29A
DNA 1: CAATCTGAATTCCGGTCTCCC
DNA 2: TGGTGGCTACGACGGGATT

For the assay, the target named is T1, RBFOX1 RRM RbFoxmut (Fox-RRM*). As to the kind of experiment: EMSA; HiTS-Eq, 1 nM pool, 10 min; buffer printed only for the single-RNA assays: 10 mM Tris pH 7.5, 150 mM NaCl, 3.4 mM EDTA, 0.001% NP-40, 30 C. The conditions noted are these: tags: His6 N-terminal (pET28a); label: 5' 32P. The method in brief: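 A pool of RNA with 7 randomized nucleotides, 5′-radiolabelled and with DNA-annealed flanks, was equilibrated at 1 nM for 10 min in 50 µL with purified RbFox RRM, wild type or mutant, across increasing protein concentrations. Free RNA was separated by 8% native PAGE, excised, reverse-transcribed, barcoded by PCR and sequenced. Relative association constants were obtained from read-count changes of each RNA species versus the control reaction and normalised to the cognate motif.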
B1: the binding signal is 0.129 KA relative to UGCAUGU. With B2, the binding signal was 0.132 KA relative to UGCAUGU.

B3: the binding signal is 0.467 KA relative to UGCAUGU. With B4, the binding signal was 0.119 KA relative to UGCAUGU. As to B5, the binding signal was 0.13 KA relative to UGCAUGU.

Consider B6, for which the binding signal is 0.394 KA relative to UGCAUGU.

B7: the binding signal is 0.229 KA relative to UGCAUGU. With B8, the binding signal is 0.123 KA relative to UGCAUGU. In the case of B9 it was 0.076 KA relative to UGCAUGU; in that of B10, 0.0943 KA relative to UGCAUGU.

Regarding B11, the binding signal was 0.134 KA relative to UGCAUGU. As to B12, the binding signal is 0.139 KA relative to UGCAUGU. Regarding B13, the binding signal is 0.076 KA relative to UGCAUGU. For the molecule B14, the binding signal was 1.02 KA relative to UGCAUGU.

Consider B15, for which the binding signal was 0.334 KA relative to UGCAUGU. For the molecule B16, the binding signal is 0.428 KA relative to UGCAUGU. Turning to B17, the binding signal is 0.1 KA relative to UGCAUGU. With B18, the binding signal was 0.0963 KA relative to UGCAUGU. B19: the binding signal is 0.283 KA relative to UGCAUGU.

As for B20, the binding signal was 0.116 KA relative to UGCAUGU.

For the molecule B21, the binding signal is 0.0425 KA relative to UGCAUGU. B22: the binding signal is 0.111 KA relative to UGCAUGU. Regarding B23, the binding signal is 0.0516 KA relative to UGCAUGU. In the case of B24, the binding signal was 0.0289 KA relative to UGCAUGU.

Take B25: the binding signal is 0.053 KA relative to UGCAUGU.

With B26, the binding signal is 0.1 KA relative to UGCAUGU.

Regarding B27, the binding signal was 0.258 KA relative to UGCAUGU.

For B28, the binding signal is 0.446 KA relative to UGCAUGU. For the molecule B29, the binding signal is 0.285 KA relative to UGCAUGU.

With B30, the binding signal was 1.18 KA relative to UGCAUGU. In the case of B31 it was 0.2 KA relative to UGCAUGU; in that of B32, 0.202 KA relative to UGCAUGU.

Take B33: the binding signal was 0.12 KA relative to UGCAUGU.

For the molecule B34, the binding signal was 0.198 KA relative to UGCAUGU. On to B35, for which the binding signal was 0.63 KA relative to UGCAUGU. As to B36, the binding signal was 0.284 KA relative to UGCAUGU. With B37, the binding signal is 1.04 KA relative to UGCAUGU. In the case of B38 it was 0.169 KA relative to UGCAUGU.

For the origin of these results see publication PMC9911399, “Two distinct binding modes provide the RNA-binding protein RbFox with extraordinary sequence specificity”.
